One may read the Inhibition as the relative decrease from the control value, in per cent. A high value points to strong suppression.

The first experiment concerns Plasmodium falciparum. As to the kind of experiment: GSK_TCMDC: Inhibition of Plasmodium falciparum 3D7 in whole red blood cells, using parasite LDH activity as an index of growth. Test compounds present at 2uM. The format is functional.
As to `CCS(=O)(=O)O.N=C(N)NC(=O)Nc1ccc(Cl)c([N+](=O)[O-])c1`, the Inhibition was 97%.
For `C=CCn1ccc2c3c(N)nc(N)nc3ccc21`, the Inhibition was 89%.
Same read-out and setting: then `Cl.c1ccc(CN2CCN(CCCCNc3c4ccccc4nc4ccccc34)CC2)cc1`, with 100%.
For the molecule `CC(C)CNc1nc(N)nc2ccc3c(ccn3CC(C)C)c12`, the Inhibition was 99%.
Consider `CCCc1cc(OC)c(CC2c3cc(O)c(Cl)cc3C(c3ccccc3)CN2C)cc1OC.Cl` (stereo not given), for which the Inhibition is 100%.
For `CCCCN(CCCC)Cc1cc(N(C)c2ccc([N+](=O)[O-])cn2)ccc1O.O=C(O)C(=O)O`, the Inhibition turned out to be 98%.
In the case of `Cl.Nc1nc(N)c2c3c(ccc2n1)NCCC3`, the Inhibition was found to be 97%.
Consider `Cc1nc(C)c(-c2ccc(Oc3ccc(OC(F)(F)F)cc3)cc2)c(OC(=O)c2ccccc2)c1Cl`, for which the Inhibition stood at 97%.
In turn, `CCCCOc1c(CCNCCCCNCCc2cc(OC)c3ccccc3c2OCCCC)cc(OC)c2ccccc12.CS(=O)(=O)O` returned an Inhibition of 91%.
`COc1ccc2c(OC)cccc2c1CNCCCCCCNCc1c(OC)ccc2c(OC)cccc12.CS(=O)(=O)O` gave an Inhibition of 92%.
Regarding `Cc1cc2c3c(N)nc(N)nc3ccc2n1C`, the Inhibition came out at 95%.
For the molecule `CCCCSc1ccc(CNCCCCCCNCc2ccc(SCCCC)c3ccccc23)c2ccccc12.CS(=O)(=O)O`, the Inhibition is on record as 94%.
On to `CC(C)(C)c1ccc(-c2nc3c(ccc4nc(N)nc(N)c43)[nH]2)cc1.Cl`, for which the Inhibition came to 100%.
Molecule `CC(CNC(=N)c1cccc(C(=N)NCC(C)Oc2cccc(C3CCCCC3)c2)n1)Oc1cccc(C2CCCCC2)c1.Cl` (stereo not given) displayed an Inhibition of 90%.
For the molecule `CCN(CC)CCNc1cc(C)nc(NC(=N)Nc2ccc(Cl)cc2)n1.Cl`, the Inhibition is 100%.
As to `Cc1nc2nc(N)nc(N)c2c(C)c1Cc1ccc([N+](=O)[O-])cc1.Cl`, the Inhibition was found to be 98%.
In turn, `Cc1[nH]c(C)c(-c2ccc(Oc3ccccc3)cc2)c(=O)c1Br` had an Inhibition of 96%.
`CC(C)Oc1ccc2ccccc2c1CNCCCCCCNCc1c(OC(C)C)ccc2ccccc12.CS(=O)(=O)O` came in with an Inhibition of 99%.
In turn, `Br.CC(C)(C)OC(=O)N[C@@H](CS(=O)(=O)CCNC(=N)COCc1ccccc1)C(=O)OC(C)(C)C` came in with an Inhibition of 88%.
For the molecule `Nc1nc(N)c2c(Oc3cccc(Cl)c3)cccc2n1`, the Inhibition was determined as 97%.
For the molecule `Cc1cccc(Cn2ccc3c4c(N)nc(N)nc4ccc32)c1`, the Inhibition came out at 95%.
`Cc1cc(=O)c(-c2ccc(Oc3ccc(OC(F)(F)F)cc3)cc2)c(C)[nH]1` came in with an Inhibition of 93%.
`CC(C)C(=O)Nc1c(F)cc(F)cc1CCc1ccc(O)cc1` had an Inhibition of 90%.
Same read-out and setting: the figure for `Cc1[nH]c(C)c(-c2ccc(Oc3ccc(F)cc3)cc2)c(=O)c1Br` is 100%; for `CC1CCNc2ccc(Cc3cnc(N)nc3N)cc21.Cl` (stereo not given) it is 82%; for `CCN(c1ccc(O)c(CN2CCCCC2)c1)c1ccc([N+](=O)[O-])cn1.Cl` it is 94%.
`Cl.Nc1nc(N)c2c(n1)CCc1cc(Br)ccc1-2`: the Inhibition amounted to 87%.
On to `CCN(C)C(=O)n1ncc2c3c(N)nc(N)nc3ccc21`, for which the Inhibition was 95%.
`COc1ccc(OC)c(Cc2c(C)nc3nc(N)nc(N)c3c2C)c1.Cl`: the Inhibition was determined as 90%.
Take `Cc1nc(C)c(-c2ccc(Cl)cc2)c(O)c1I`: the Inhibition is 93%.
For the molecule `Cc1nc(C)c(-c2ccc(-c3ccc(F)cc3)cc2)c(O)c1Cl`, the Inhibition worked out at 96%.
As to `CCCCCCCN(Cc1ccc(OC(C)(C)C(=O)OCC)cc1)C(=O)Cc1ccc(F)cc1F`, the Inhibition is 93%.
In turn, `CCc1ccc(Cc2cnc3nc(N)nc(N)c3c2C)cc1CC` gave an Inhibition of 97%.
For the molecule `CCN(Cc1cccc2ccccc12)c1ccc2nc(N)nc(N)c2c1.Cl`, the Inhibition was 100%.
On to `CCCCCCCCCC(=O)NCC1CC(Br)=NO1` (stereo not given), for which the Inhibition turned out to be 87%.
On the same count and under the same terms, the figure for `CCC(C)c1cnc2nc(N)nc(N)c2c1C` (stereo not given) is 97%.
With `COc1cc(Cc2cnc(N)nc2N)cc(OCCCC#N)c1OC`, the Inhibition is recorded as 86%.
For `COc1cc2c(cc1OC)C(C)(C)CN1Cc3c(c(CO)c(OC)c(OC)c3OC)CC21.Cl` (stereo not given), the Inhibition is listed as 95%.
The molecule `CCCCCCCc1c(C)[nH]c2ccc(F)cc2c1=O` had an Inhibition of 98%.
`Cc1cccc(-c2c(C)nc(N)nc2N)c1` gave an Inhibition of 88%.

In another experiment the test system is Plasmodium falciparum. As to the kind of experiment: GSK_TCMDC: Inhibition of Plasmodium falciparum Dd2 in whole red blood cells, using parasite LDH activity as an index of growth. Test compounds present at 2uM. The format is functional.
With `CCS(=O)(=O)O.N=C(N)NC(=O)Nc1ccc(Cl)c([N+](=O)[O-])c1`, the Inhibition amounted to 9%.
In turn, `C=CCn1ccc2c3c(N)nc(N)nc3ccc21` gave an Inhibition of 91%.
For the molecule `Cl.c1ccc(CN2CCN(CCCCNc3c4ccccc4nc4ccccc34)CC2)cc1`, the Inhibition came out at 100%.
`CC(C)CNc1nc(N)nc2ccc3c(ccn3CC(C)C)c12` showed an Inhibition of 51%.
On the same count and under the same terms, the figure for `CCCc1cc(OC)c(CC2c3cc(O)c(Cl)cc3C(c3ccccc3)CN2C)cc1OC.Cl` (stereo not given) is 100%.
Turning to `CCCCN(CCCC)Cc1cc(N(C)c2ccc([N+](=O)[O-])cn2)ccc1O.O=C(O)C(=O)O`, the Inhibition amounted to 98%.
For `Cl.Nc1nc(N)c2c3c(ccc2n1)NCCC3`, the Inhibition stood at 0%.
`Cc1nc(C)c(-c2ccc(Oc3ccc(OC(F)(F)F)cc3)cc2)c(OC(=O)c2ccccc2)c1Cl` showed an Inhibition of 97%.
Still for that read-out and setting: the figure for `CCCCOc1c(CCNCCCCNCCc2cc(OC)c3ccccc3c2OCCCC)cc(OC)c2ccccc12.CS(=O)(=O)O` is 47%; for `COc1ccc2c(OC)cccc2c1CNCCCCCCNCc1c(OC)ccc2c(OC)cccc12.CS(=O)(=O)O` it is 28%.
On to `Cc1cc2c3c(N)nc(N)nc3ccc2n1C`, for which the Inhibition was determined as 0%.
On the same count and under the same terms, then `CCCCSc1ccc(CNCCCCCCNCc2ccc(SCCCC)c3ccccc23)c2ccccc12.CS(=O)(=O)O`, with 48%; and `CC(C)(C)c1ccc(-c2nc3c(ccc4nc(N)nc(N)c43)[nH]2)cc1.Cl`, with 100%.
With `CC(CNC(=N)c1cccc(C(=N)NCC(C)Oc2cccc(C3CCCCC3)c2)n1)Oc1cccc(C2CCCCC2)c1.Cl` (stereo not given), the Inhibition was found to be 31%.
The same measure, in the same setting: then `CCN(CC)CCNc1cc(C)nc(NC(=N)Nc2ccc(Cl)cc2)n1.Cl`, with 0%; and `Cc1nc2nc(N)nc(N)c2c(C)c1Cc1ccc([N+](=O)[O-])cc1.Cl`, with 11%; and `Cc1[nH]c(C)c(-c2ccc(Oc3ccccc3)cc2)c(=O)c1Br`, with 97%.
As to `CC(C)Oc1ccc2ccccc2c1CNCCCCCCNCc1c(OC(C)C)ccc2ccccc12.CS(=O)(=O)O`, the Inhibition was found to be 90%.
For `Br.CC(C)(C)OC(=O)N[C@@H](CS(=O)(=O)CCNC(=N)COCc1ccccc1)C(=O)OC(C)(C)C`, the Inhibition stood at 76%.
The molecule `Nc1nc(N)c2c(Oc3cccc(Cl)c3)cccc2n1` registered an Inhibition of 7%.
The same measure, in the same setting: the figure for `Cc1cccc(Cn2ccc3c4c(N)nc(N)nc4ccc32)c1` is 98%.
In turn, `Cc1cc(=O)c(-c2ccc(Oc3ccc(OC(F)(F)F)cc3)cc2)c(C)[nH]1` returned an Inhibition of 61%.
`CC(C)C(=O)Nc1c(F)cc(F)cc1CCc1ccc(O)cc1` gave an Inhibition of 91%.
The same measure, in the same setting: then `Cc1[nH]c(C)c(-c2ccc(Oc3ccc(F)cc3)cc2)c(=O)c1Br`, with 98%; and `CC1CCNc2ccc(Cc3cnc(N)nc3N)cc21.Cl` (stereo not given), with 0%.
Consider `CCN(c1ccc(O)c(CN2CCCCC2)c1)c1ccc([N+](=O)[O-])cn1.Cl`, for which the Inhibition came out at 64%.
On the same count and under the same terms, then `Cl.Nc1nc(N)c2c(n1)CCc1cc(Br)ccc1-2`, with 4%.
`CCN(C)C(=O)n1ncc2c3c(N)nc(N)nc3ccc21` returned an Inhibition of 0%.
Same read-out and setting: then `COc1ccc(OC)c(Cc2c(C)nc3nc(N)nc(N)c3c2C)c1.Cl`, with 0%; and `Cc1nc(C)c(-c2ccc(Cl)cc2)c(O)c1I`, with 96%; and `Cc1nc(C)c(-c2ccc(-c3ccc(F)cc3)cc2)c(O)c1Cl`, with 96%.
On to `CCCCCCCN(Cc1ccc(OC(C)(C)C(=O)OCC)cc1)C(=O)Cc1ccc(F)cc1F`, for which the Inhibition was found to be 95%.
The same measure, in the same setting: the figure for `CCc1ccc(Cc2cnc3nc(N)nc(N)c3c2C)cc1CC` is 0%; for `CCN(Cc1cccc2ccccc12)c1ccc2nc(N)nc(N)c2c1.Cl` it is 100%; for `CCCCCCCCCC(=O)NCC1CC(Br)=NO1` (stereo not given) it is 42%.
In the case of `CCC(C)c1cnc2nc(N)nc(N)c2c1C` (stereo not given), the Inhibition came to 1%.
In the case of `COc1cc(Cc2cnc(N)nc2N)cc(OCCCC#N)c1OC`, the Inhibition is 0%.
With `COc1cc2c(cc1OC)C(C)(C)CN1Cc3c(c(CO)c(OC)c(OC)c3OC)CC21.Cl` (stereo not given), the Inhibition is on record as 9%.
In the case of `CCCCCCCc1c(C)[nH]c2ccc(F)cc2c1=O`, the Inhibition turned out to be 96%.
The same measure, in the same setting: the figure for `Cc1cccc(-c2c(C)nc(N)nc2N)c1` is 0%.

The values are drawn from ChEMBL document CHEMBL1157539, “Thousands of chemical starting points for antimalarial lead identification” (Nature, 2010).
